Source: PubChem BioAssay (NCATS)
A number with no mark means an inactive call. The call rests on the fitted dose curve; in most records, active means well fitted curve in the direction sought with a large enough effect; inconclusive means small, poorly fitted or top-dose-only effect, or another doubt; inactive means no such curve, though single readings can be large; an effect the other way counts as inactive or inconclusive. Records with an inconclusive call do not appear.

Molecular target: Glucagon-like peptide 1 receptor (Homo sapiens) (UniProt P43220)
Test: qHTS of GLP-1 Receptor Agonists: LOPAC Validation (AID 624148);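 further: higher luminescence signal means agonism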
Details: GLP-1R agonist cell assay; series mostly up to 46.1 µM; activation: at the top concentration
How it was run: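 HEK293 cells stably co-expressing a cAMP-responsive luciferase reporter and a hypersensitive GLP-1R were plated 12 h at 37 °C and exposed to compounds for 4-6 hr at 37 °C, 5% CO2. Luminescence was read 12 min after adding detection reagent.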
Further: 0% is about no effect.

Glucagon-like peptide 1 receptor (Homo sapiens), sequence (P43220 whole entry, looked up): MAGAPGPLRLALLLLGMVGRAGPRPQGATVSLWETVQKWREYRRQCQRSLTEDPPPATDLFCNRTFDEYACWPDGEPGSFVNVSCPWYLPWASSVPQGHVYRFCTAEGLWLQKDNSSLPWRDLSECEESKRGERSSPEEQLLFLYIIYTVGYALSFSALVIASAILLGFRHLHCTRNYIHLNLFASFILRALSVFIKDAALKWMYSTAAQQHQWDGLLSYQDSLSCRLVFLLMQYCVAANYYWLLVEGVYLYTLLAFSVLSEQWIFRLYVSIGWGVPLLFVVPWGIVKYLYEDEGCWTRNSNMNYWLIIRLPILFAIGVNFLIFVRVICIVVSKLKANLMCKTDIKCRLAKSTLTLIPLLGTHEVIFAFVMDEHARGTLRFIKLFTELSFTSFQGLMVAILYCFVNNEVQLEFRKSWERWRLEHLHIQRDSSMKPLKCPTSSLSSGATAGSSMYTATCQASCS

| SMILES | activation |
| --- | --- |
| N=C(N)SCCc1ccc(CCSC(=N)N)cc1 | -1.14% |
| CCCCCCCCCCCCCCCC(=O)NCC(COP(=O)([O-])OCC[N+](C)(C)C)OCC (stereo not given) | 5.2% |
| CN(C)CCCO[C@@H]1[C@H]2OC(C)(C)O[C@H]2O[C@@H]1[C@H](O)CO | -0.453% |
| NC[C@H]1O[C@@H](n2cnc3c(N)ncnc32)[C@H](O)[C@@H]1O | 5.99% |
| O=C1O/C(=C/Br)CCC1c1cccc2ccccc12 (stereo not given) | -1.87% |
| NCCNC(=O)c1ncsc1-c1cccc(F)c1 | -1.57% |
| CCOC(=O)C1=C(C)NC(C)=C(C(=O)OCC)C1c1c(F)c(F)c(F)c(F)c1F | 0.723% |
| NCCCS(=O)(=O)O | -1.81% |
| O=c1[nH]c2cc(C(F)(F)F)ccc2n1-c1cc(C(F)(F)F)ccc1O | -1.86% |
| CO/N=C(\C(=O)N[C@@H]1C(=O)N2C(C(=O)O)=C(COC(C)=O)CS[C@H]12)c1csc(N)n1 | 0.834% |
| NC[C@@H]1O[C@H](C23CC4CC(CC(C4)C2)C3)Cc2c1ccc(O)c2O | 11.5% |
| CC[C@@H](C)[C@H]1O[C@]2(CC[C@H]1C)C[C@@H]1C[C@@H](CC=C(C)[C@@H](O[C@H]3C[C@H](OC)[C@@H](O[C@H]4C[C@H](OC)[C@@H](O)[C@H](C)O4)[C@H](C)O3)[C@@H](C)C=CC=C3CO[C@@H]4[C@H](O)C(C)=C[C@@H](C(=O)O1)[C@]34O)O2 | 0.819% |
| NCCCCCCCCCCN | -1.34% |
| O=S(=O)(c1cccc2c(I)cccc12)N1CCCNCC1 | 12.3% |
| CCCCC#Cc1nc(NC)c2ncn([C@@H]3O[C@H](CO)[C@@H](O)[C@H]3O)c2n1 | 14.3% |
| O=C(c1ccc(OCCCc2cnc[nH]2)cc1)C1CC1 | -0.771% |
| C#C[C@]1(O)CC[C@H]2[C@@H]3CCC4=Cc5oncc5CC4(C)[C@H]3CCC21C (stereo not given in full) | 12.8% |
| O=C(c1ccc(Cl)cc1)N1CCN(c2ccc([N+](=O)[O-])c3ncccc23)CC1 | 12% |
| Cn1cc(C2=C(c3ccc(Cl)cc3Cl)C(=O)NC2=O)c2ccccc21 | -0.877% |
| Cn1c(=O)c2[nH]c(-c3ccccc3)nc2n(C)c1=O | -2.02% |
| Nc1nc(Cl)nc2c1ncn2[C@@H]1O[C@H](COP(=O)(O)OP(=O)(O)OP(=O)(O)O)[C@@H](O)[C@H]1O | 16.5% |
| CNc1ncnc2c1ncn2[C@@H]1O[C@H](CO)[C@@H](O)[C@H]1O | 26% |
| CCCCCCCCCCCCCCCC(=O)OC(CC(=O)O)C[N+](C)(C)C (stereo not given) | 0.666% |
| c1ccc(-c2ccccn2)nc1 | 8.64% |
| NO | -1.37% |
| O=[N+]([O-])c1ccc(CSc2ncnc3c2ncn3[C@@H]2O[C@H](CO)[C@@H](O)[C@H]2O)cc1 | -1.06% |
| C[C@@H](NC(=O)/C(C#N)=C/c1ccc(O)c(O)c1)c1ccccc1 | -1.43% |
| CN1C2CCC1CC(OC(=O)C(O)c1ccccc1)C2 (stereo not given) | -1.34% |
| Cc1cc2c(cc1Cl)N(C(=O)Nc1ccc(Oc3cccnc3C)nc1)CC2 | -1.12% |
| NC(=O)C(=O)O | -1.53% |

Test system: not listed separately
Test: qHTS of Nrf2 Activators: LOPAC Validation (AID 624149)
Details: Nrf2/ARE reporter cell assay; series mostly up to 46.1 µM; activation: at the top concentration
How it was run: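 Luciferase signal from ARE activation, read with Steady-Glo after 30 min at room temperature. Compounds were pin-transferred onto AREc32_Fluc cells (1000/well, OPTI-MEM/5% FBS, seeded overnight) and left 24 hr at 37 deg C.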

| SMILES | activation |
| --- | --- |
| N=C(N)SCCc1ccc(CCSC(=N)N)cc1 | -1.84% |
| CCCCCCCCCCCCCCCC(=O)NCC(COP(=O)([O-])OCC[N+](C)(C)C)OCC (stereo not given) | -1.37% |
| CN(C)CCCO[C@@H]1[C@H]2OC(C)(C)O[C@H]2O[C@@H]1[C@H](O)CO | -0.922% |
| NC[C@H]1O[C@@H](n2cnc3c(N)ncnc32)[C@H](O)[C@@H]1O | -0.922% |
| O=C1O/C(=C/Br)CCC1c1cccc2ccccc12 (stereo not given) | 7.08% |
| NCCNC(=O)c1ncsc1-c1cccc(F)c1 | -0.619% |
| CCOC(=O)C1=C(C)NC(C)=C(C(=O)OCC)C1c1c(F)c(F)c(F)c(F)c1F | 0.963% |
| NCCCS(=O)(=O)O | 0.973% |
| O=c1[nH]c2cc(C(F)(F)F)ccc2n1-c1cc(C(F)(F)F)ccc1O | -1.14% |
| CO/N=C(\C(=O)N[C@@H]1C(=O)N2C(C(=O)O)=C(COC(C)=O)CS[C@H]12)c1csc(N)n1 | -1.51% |
| NC[C@@H]1O[C@H](C23CC4CC(CC(C4)C2)C3)Cc2c1ccc(O)c2O | 7.58% |
| CC[C@@H](C)[C@H]1O[C@]2(CC[C@H]1C)C[C@@H]1C[C@@H](CC=C(C)[C@@H](O[C@H]3C[C@H](OC)[C@@H](O[C@H]4C[C@H](OC)[C@@H](O)[C@H](C)O4)[C@H](C)O3)[C@@H](C)C=CC=C3CO[C@@H]4[C@H](O)C(C)=C[C@@H](C(=O)O1)[C@]34O)O2 | -2.86% |
| NCCCCCCCCCCN | -2.01% |
| O=S(=O)(c1cccc2c(I)cccc12)N1CCCNCC1 | 19.5% |
| CCCCC#Cc1nc(NC)c2ncn([C@@H]3O[C@H](CO)[C@@H](O)[C@H]3O)c2n1 | -2.14% |
| O=C(c1ccc(OCCCc2cnc[nH]2)cc1)C1CC1 | -2.21% |
| C#C[C@]1(O)CC[C@H]2[C@@H]3CCC4=Cc5oncc5CC4(C)[C@H]3CCC21C (stereo not given in full) | 1.54% |
| O=C(c1ccc(Cl)cc1)N1CCN(c2ccc([N+](=O)[O-])c3ncccc23)CC1 | 2.33% |
| Cn1cc(C2=C(c3ccc(Cl)cc3Cl)C(=O)NC2=O)c2ccccc21 | -1.08% |
| Cn1c(=O)c2[nH]c(-c3ccccc3)nc2n(C)c1=O | 6.78% |
| Nc1nc(Cl)nc2c1ncn2[C@@H]1O[C@H](COP(=O)(O)OP(=O)(O)OP(=O)(O)O)[C@@H](O)[C@H]1O | -2.4% |
| CNc1ncnc2c1ncn2[C@@H]1O[C@H](CO)[C@@H](O)[C@H]1O | -0.756% |
| CCCCCCCCCCCCCCCC(=O)OC(CC(=O)O)C[N+](C)(C)C (stereo not given) | 0.291% |
| c1ccc(-c2ccccn2)nc1 | -2.12% |
| NO | -0.866% |
| O=[N+]([O-])c1ccc(CSc2ncnc3c2ncn3[C@@H]2O[C@H](CO)[C@@H](O)[C@H]2O)cc1 | -2.22% |
| C[C@@H](NC(=O)/C(C#N)=C/c1ccc(O)c(O)c1)c1ccccc1 | 10.6% |
| CN1C2CCC1CC(OC(=O)C(O)c1ccccc1)C2 (stereo not given) | -1.9% |
| Cc1cc2c(cc1Cl)N(C(=O)Nc1ccc(Oc3cccnc3C)nc1)CC2 | -1.38% |
| NC(=O)C(=O)O | -0.518% |
